In article PMC5540273 (PLoS ONE, 2017):

Tested on: PRKG1
Conditions: concentration: 1 μM,replicates: in singlicate; n = 1
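Note: KINOMEscan kinase panel screen.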

SMILES | %Inh [%]
CNC(=O)c1ccccc1Sc1ccc2c(/C=C/c3ccccn3)n[nH]c2c1 | 0
O=C(NCCNc1ccnc(NCc2ccc(F)cc2)n1)c1cc2ccccc2s1 [GSK1379944] | 22
CN(C)CCOc1ccc(-c2cc(-c3c[nH]nc3-c3ccccn3)ccn2)cc1 [GW835314] | 0
Cc1cc(C(=O)Nc2ccc(Oc3ccc4nc(NC(=O)C5CC5)cn4n3)cc2)nn1-c1ccccc1 | 8
Cc1ccc(-n2nc(C(C)(C)C)cc2NC(=O)Nc2ccc(OCCN3CCOCC3)c3ccccc23)cc1 [GW839464] | 0
CCN(CC)CCCCNc1ncc2cc(-c3c(Cl)cccc3Cl)c(NC(=O)NC(C)(C)C)nc2n1 | 2
CCN(CC)CCOc1ccc(Nc2ncc3cc(-c4c(Cl)cccc4Cl)c(=O)n(C)c3n2)cc1 [SB-601273] | 0
Cc1cc2cn[nH]c2cc1-c1cccc2c(N)c(C(N)=O)nnc12 | 0
CC(C)Nc1cc(-c2ccc3c(N)n[nH]c3c2)nc(N)n1 [GSK2221681] | 0
C[C@@H](Oc1cc(-c2cnn(C3CCNCC3)c2)cnc1N)c1c(Cl)ccc(F)c1Cl | 0
Cl.Cl.Nc1nc(-c2ccc3c(N)n[nH]c3c2)cc(N2CCCC(NC(=O)c3ccccc3)C2)n1 (stereo not drawn) [GSK2286775] | 0
CC(C)N1C(=O)Cc2cc(Nc3ncc(C(F)(F)F)c(NCc4cccc(S(C)(=O)=O)c4)n3)ccc21 | 0
Cl.Cl.NC[C@H](Cc1ccc(C(F)(F)F)cc1)NC(=O)c1cc(Br)c(-c2ccnc3[nH]ccc23)s1 [GSK1487252] | 98.1
C[C@@H]1CCN(C(=O)CC#N)C[C@@H]1N(C)c1ncnc2[nH]ccc12 | 14
CN(C)CC(O)COc1ccc(Nc2nccc(-c3cnn4nc(N5CCOCC5)ccc34)n2)cc1 (stereo not drawn) [GW767488] | 0
Cc1occc1-c1nc(N)c(OC[C@@H](N)Cc2c[nH]c3ccccc23)cc1-c1cc2c(C)n[nH]c2cn1 [GSK1660450] | 78
Cc1ccc2c(-c3ccncc3)c(-c3ccc(F)cc3)nn2c1.Cl [GW461484] | 30
C[C@H]1Oc2cc(cnc2N)-c2c(nn(C)c2C#N)CN(C)C(=O)c2ccc(F)cc21 | 0
NC(=O)c1cc(-c2ccccc2)cc2c(C3CCNCC3)c[nH]c12 [GSK301362] | 5
C=CC(=O)Nc1cc2c(Nc3ccc(F)c(Cl)c3)ncnc2cc1OCCCN1CCOCC1 [GW781483] | 0
CCn1c(-c2nonc2N)nc2c(C#CC(C)(C)O)nc(OCCN)cc21.Cl.Cl [GSK902056] | 39
Cc1n[nH]c2ccc(-c3cc(OC[C@@H](N)Cc4ccccc4)cnc3-c3ccoc3)cc12.O=C(O)C(F)(F)F.O=C(O)C(F)(F)F [GSK507358] | 0
Cl.Cl.NC[C@H](CC1CCCCC1)NC(=O)c1cc(Br)c(-c2ccnc3[nH]ccc23)s1 [GSK1581427] | 99.3
COc1ccc(C[C@@H](CN)NC(=O)c2cc(Br)c(-c3ccnc4[nH]ccc34)s2)cc1.Cl.Cl [GSK1389063] | 98.7
Cl.Oc1cc(-c2nc(-c3ccccc3)[nH]c2-c2ccncc2)ccc1Cl [SB-386023] | 15
Nc1nc(Nc2ccccc2)cc(-c2ccc3c(N)n[nH]c3c2)n1 [GSK2225749] | 12
O=C(NCCCN1CCOC1=O)c1cnc(NCc2cc(Cl)ccc2Cl)nc1NC1CCCC1 | 13

Tested on: PRKG2
Conditions: concentration: 1 μM,replicates: in singlicate; n = 1

SMILES | %Inh [%]
CNC(=O)c1ccccc1Sc1ccc2c(/C=C/c3ccccn3)n[nH]c2c1 | 0
O=C(NCCNc1ccnc(NCc2ccc(F)cc2)n1)c1cc2ccccc2s1 [GSK1379944] | 0
CN(C)CCOc1ccc(-c2cc(-c3c[nH]nc3-c3ccccn3)ccn2)cc1 [GW835314] | 12
Cc1cc(C(=O)Nc2ccc(Oc3ccc4nc(NC(=O)C5CC5)cn4n3)cc2)nn1-c1ccccc1 | 6
Cc1ccc(-n2nc(C(C)(C)C)cc2NC(=O)Nc2ccc(OCCN3CCOCC3)c3ccccc23)cc1 [GW839464] | 3
CCN(CC)CCCCNc1ncc2cc(-c3c(Cl)cccc3Cl)c(NC(=O)NC(C)(C)C)nc2n1 | 7
CCN(CC)CCOc1ccc(Nc2ncc3cc(-c4c(Cl)cccc4Cl)c(=O)n(C)c3n2)cc1 [SB-601273] | 9
Cc1cc2cn[nH]c2cc1-c1cccc2c(N)c(C(N)=O)nnc12 | 23
CC(C)Nc1cc(-c2ccc3c(N)n[nH]c3c2)nc(N)n1 [GSK2221681] | 42
C[C@@H](Oc1cc(-c2cnn(C3CCNCC3)c2)cnc1N)c1c(Cl)ccc(F)c1Cl | 3
Cl.Cl.Nc1nc(-c2ccc3c(N)n[nH]c3c2)cc(N2CCCC(NC(=O)c3ccccc3)C2)n1 (stereo not drawn) [GSK2286775] | 38
CC(C)N1C(=O)Cc2cc(Nc3ncc(C(F)(F)F)c(NCc4cccc(S(C)(=O)=O)c4)n3)ccc21 | 8
Cl.Cl.NC[C@H](Cc1ccc(C(F)(F)F)cc1)NC(=O)c1cc(Br)c(-c2ccnc3[nH]ccc23)s1 [GSK1487252] | 98.7
C[C@@H]1CCN(C(=O)CC#N)C[C@@H]1N(C)c1ncnc2[nH]ccc12 | 0
CN(C)CC(O)COc1ccc(Nc2nccc(-c3cnn4nc(N5CCOCC5)ccc34)n2)cc1 (stereo not drawn) [GW767488] | 50
Cc1occc1-c1nc(N)c(OC[C@@H](N)Cc2c[nH]c3ccccc23)cc1-c1cc2c(C)n[nH]c2cn1 [GSK1660450] | 96.2
Cc1ccc2c(-c3ccncc3)c(-c3ccc(F)cc3)nn2c1.Cl [GW461484] | 18
C[C@H]1Oc2cc(cnc2N)-c2c(nn(C)c2C#N)CN(C)C(=O)c2ccc(F)cc21 | 10
NC(=O)c1cc(-c2ccccc2)cc2c(C3CCNCC3)c[nH]c12 [GSK301362] | 0
C=CC(=O)Nc1cc2c(Nc3ccc(F)c(Cl)c3)ncnc2cc1OCCCN1CCOCC1 [GW781483] | 31
CCn1c(-c2nonc2N)nc2c(C#CC(C)(C)O)nc(OCCN)cc21.Cl.Cl [GSK902056] | 97
Cc1n[nH]c2ccc(-c3cc(OC[C@@H](N)Cc4ccccc4)cnc3-c3ccoc3)cc12.O=C(O)C(F)(F)F.O=C(O)C(F)(F)F [GSK507358] | 0
Cl.Cl.NC[C@H](CC1CCCCC1)NC(=O)c1cc(Br)c(-c2ccnc3[nH]ccc23)s1 [GSK1581427] | 98.5
COc1ccc(C[C@@H](CN)NC(=O)c2cc(Br)c(-c3ccnc4[nH]ccc34)s2)cc1.Cl.Cl [GSK1389063] | 98.9
Cl.Oc1cc(-c2nc(-c3ccccc3)[nH]c2-c2ccncc2)ccc1Cl [SB-386023] | 0
Nc1nc(Nc2ccccc2)cc(-c2ccc3c(N)n[nH]c3c2)n1 [GSK2225749] | 45
O=C(NCCCN1CCOC1=O)c1cnc(NCc2cc(Cl)ccc2Cl)nc1NC1CCCC1 | 21
